This note sets out measurements from PubChem BioAssay.

Where “and” joins values, the source holds several entries; their conditions need not be identical. Identical values can stand only once. For part of these data: Entries with a potency or affinity are not part of this list. Calls of active or inactive are those of the source.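 Rule for the calls, unless noted: active = compounds killing one labelled cell type while sparing the other, by normalised counts and ratio limits, not self-fluorescent; inactive = the rest.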

Assay [1] is described as follows: blockers of polyQ-driven CASP3 activation – cell-based (AID 1583). The conditions noted are these: polyglutamine-induced caspase-3 activation, cell assay; stronger effect = higher value;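 tested at 10 µM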.
Assay [2] is described as follows: yeast 75Q aggregation reduction – 75Q-TubU reporter (AID 1593). The conditions noted are these: Yeast 75Q polyglutamine aggregation reporter.
A short description of assay [3]: restoration of touch response, mutant HTT neurons – whole organism, C. elegans mechanosensory neurons, N-terminal huntingtin (AID 1599). The note with it: C. elegans polyQ-huntingtin mechanosensory neurons, stronger effect = higher value.
Assay [4] is described as follows: blockers of cytochrome c efflux from mitochondria – biochemical, purified mitochondria (AID 1603).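 Note: mouse liver mitochondria challenged with calcium chloride; signal normalized to the plate average as 100%.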 The note with it: stronger effect = lower value.
Assay [5] can be described thus: polyglutamine aggregate formation blockers (AID 1604). The conditions noted are these: polyglutamine-induced protein aggregation inhibition assay; stronger effect = higher value; tested at 2.5 µM.
A short description of assay [6]: glutamate transport activators, MN-1 cells, MN-1 cell line (AID 1612).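 Note: tested at 1 µM final; 0% = mean of DMSO vehicle wells on each plate; positive means more glutamate uptake than control and negative means less.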 The conditions noted are these: MN-1 motor neuron cells, stronger effect = higher value.
Assay [7] can be described thus: GFP-Q80 aggregate reduction, neuronal-like cells, cell-based, NGF-treated PC12, GFPQ80 (AID 1614).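 Note: lower means fewer inclusions and 0 means no inclusions at all.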 The note with it: PC12 NGF-treated GFP-polyQ80 inclusion reduction.
A short description of assay [8]: 75Q-TubH aggregate inhibition, S. cerevisiae, yeast (AID 1616). The conditions noted are these: S. cerevisiae 75Q-TubH polyglutamine aggregation suppression; stronger effect = higher value.
Assay [9] can be described thus: P. berghei load reduction in hepatocytes – cell-based, HepG2, luciferase luminescence, HepG2 viability, primary screen (AID 624349; in the data active = parasite load remaining mostly below about 12%, no sharp cut-off; inactive = mostly above about 10%;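 note: 100% = mean of DMSO negative control wells on the same plate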). The conditions noted are these: P. berghei liver stage in HepG2, luciferase luminescence, concentration not given here; parasite load remaining: stronger effect = lower value; viability: measured here: HepG2 viability without parasites.
Assay [10] is described as follows: EMT-state selective cytotoxicity in co-culture – imaging, PC-3E GFP, TEM4-18 mCherry, primary screen (AID 1345086).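 For all read-outs here: cells exposed to compound for 72 h before imaging.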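 For red/green cell ratio (normalised): normalised mesenchymal count divided by normalised epithelial count so high means epithelial killing.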 The note with it: PC-3E GFP / TEM4-18 mCherry co-culture, imaging cell counts, at 1 µM; for red/green cell ratio (normalised): actives lie on both sides, counts scaled to control wells, 1 = unselective.
The nature of assay [11]: viability loss with induced miR-34 in A549 – imaging, A549 dox-inducible miR-34, nuclei and caspase counts, primary screen (AID 1347080;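 active = compounds whose cell count with miR-34 switched on is under 0.7 times the count with it off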). The note with it: A549 miR-34 inducible, Hoechst nuclei count, 48 h.
The target of assay [12] is Mitogen-activated protein kinase 7 (Homo sapiens) (UniProt Q13164). Kind of assay: Gal4-ERK5 driven luciferase induction – cell-based, HTS, primary screen (AID 1508626;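 active = luciferase signal above three times the same-plate solvent-only control wells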;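 note: luciferase driven by Gal4-ERK5 fusion binding five Gal4 sites before minimal TATA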). The note with it: HeLa Gal4-ERK5 transactivation, 18 h, at 5 µM, stronger effect = higher value.
Assay [13] deals with NAD(+) hydrolase SARM1 (Homo sapiens) (UniProt Q6SZW1). Kind of assay: blocking NAD cleavage by SARM1 SAM-TIR – cell lysate, NAD-Glo luminescence (AID 1508614;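 active = compound whose remaining NAD level is above about 45 nM, limit read from the data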;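 note: higher remaining NAD means stronger inhibition of SARM1 NADase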). The note with it: SAM-TIR HEK293T lysate NADase, at 1 µM, stronger effect = higher value.
Where [14] appears, read: measured here: epithelial PC-3E GFP cell survival.
The mark [15] stands for this setting: measured here: mesenchymal TEM4-18 mCherry cell survival.
Setting [16] is: stronger effect = lower value, cell number ratio, induced over uninduced.
The mark [17] stands for this setting: measured here: relative caspase fold change +Dox/-Dox.
Setting [18] is: measured here: total cells with miR-34 induction, stronger effect = lower value.
Where [19] appears, read: measured here: total cells without miR-34 induction.

Sequence of Mitogen-activated protein kinase 7 (Homo sapiens) (Q13164 whole entry, looked up, the tested form may be a part): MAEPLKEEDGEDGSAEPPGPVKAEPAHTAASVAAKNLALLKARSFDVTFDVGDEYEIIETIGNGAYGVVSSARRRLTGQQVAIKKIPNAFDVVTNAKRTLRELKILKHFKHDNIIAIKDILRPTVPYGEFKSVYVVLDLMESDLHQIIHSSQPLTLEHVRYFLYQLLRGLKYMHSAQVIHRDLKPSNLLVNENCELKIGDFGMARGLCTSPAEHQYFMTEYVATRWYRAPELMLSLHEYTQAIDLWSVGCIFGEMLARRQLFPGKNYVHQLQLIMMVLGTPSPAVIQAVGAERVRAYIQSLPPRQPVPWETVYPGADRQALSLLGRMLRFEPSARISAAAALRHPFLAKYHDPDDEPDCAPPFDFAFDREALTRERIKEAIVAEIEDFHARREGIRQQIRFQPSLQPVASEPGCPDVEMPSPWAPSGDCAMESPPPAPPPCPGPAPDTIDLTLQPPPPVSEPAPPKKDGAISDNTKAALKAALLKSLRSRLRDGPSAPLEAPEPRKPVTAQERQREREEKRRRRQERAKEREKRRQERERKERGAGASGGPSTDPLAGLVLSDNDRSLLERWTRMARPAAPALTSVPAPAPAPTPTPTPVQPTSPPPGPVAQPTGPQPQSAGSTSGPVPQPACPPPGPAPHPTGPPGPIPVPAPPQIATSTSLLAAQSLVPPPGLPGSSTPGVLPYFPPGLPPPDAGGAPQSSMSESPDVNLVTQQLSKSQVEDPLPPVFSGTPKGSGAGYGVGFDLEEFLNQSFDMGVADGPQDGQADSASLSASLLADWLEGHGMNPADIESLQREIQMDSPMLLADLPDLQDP
Sequence of NAD(+) hydrolase SARM1 (Homo sapiens) (Q6SZW1 whole entry, looked up): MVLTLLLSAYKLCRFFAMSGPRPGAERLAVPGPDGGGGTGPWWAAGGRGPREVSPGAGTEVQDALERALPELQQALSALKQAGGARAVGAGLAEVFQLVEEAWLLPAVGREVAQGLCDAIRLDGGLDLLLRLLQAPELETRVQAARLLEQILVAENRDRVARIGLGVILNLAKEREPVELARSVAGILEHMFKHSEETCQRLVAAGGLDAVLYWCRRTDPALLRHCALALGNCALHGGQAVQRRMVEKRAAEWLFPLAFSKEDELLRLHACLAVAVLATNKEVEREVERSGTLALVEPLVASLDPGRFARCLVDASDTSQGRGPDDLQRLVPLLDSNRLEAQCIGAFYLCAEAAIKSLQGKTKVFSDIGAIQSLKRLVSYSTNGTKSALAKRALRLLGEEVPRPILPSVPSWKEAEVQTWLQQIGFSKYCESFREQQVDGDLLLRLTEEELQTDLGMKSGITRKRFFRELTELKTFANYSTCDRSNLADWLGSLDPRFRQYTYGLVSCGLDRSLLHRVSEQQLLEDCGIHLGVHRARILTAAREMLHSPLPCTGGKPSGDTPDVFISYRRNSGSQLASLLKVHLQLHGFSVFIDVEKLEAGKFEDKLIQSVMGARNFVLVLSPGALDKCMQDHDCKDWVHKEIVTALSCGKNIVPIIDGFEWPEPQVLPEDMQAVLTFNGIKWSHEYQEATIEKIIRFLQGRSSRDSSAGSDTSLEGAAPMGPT

Molecule `C[C@]12C=CC(=O)C=C1CCC1C2[C@@H](O)C[C@@]2(C)C1CC[C@]2(O)C(=O)CO` (stereo partly drawn) returned an inhibition in assay [1] of 12%. The same molecule returned a score in [2] of 1.21. The rescue above control in assay [3] came out at 1.9. The cytochrome c release ratio in [4] turned out to be 1.29. For the same molecule, the inhibition of aggregation in assay [5] is 70.5%. For the same molecule, the glutamate uptake change in [6] turned out to be 9.97%. Also, the inclusion score in [7] is 2. This molecule also yielded an aggregation suppression score in [8] of 1.27. The parasite load remaining in assay [9] is 115% (inactive) and 54.5% (inactive). In addition, the viability in [9] was 73.3% and 82.9%. In addition, the red/green cell ratio (normalised) in assay [10] is 1.37 (inactive). Moreover, the normalised cell number in assay [10] (setting [14]) amounted to 1.03; in [10] (setting [15]), 1.41. The figures for the fold change in assay [11] (setting [16]) and in assay [11] (setting [17]) were 0.848 (inactive) and 2.13, respectively. In addition, the cell count is 6630 in assay [11] (setting [18]) and 7820 in [11] (setting [19]).
Turning to `CC(C)(CO)C(O)C(=O)NCCCO` (stereo not drawn), the parasite load remaining in assay [9] is 56.4% (inactive). Also, in assay [9], the viability was found to be 105%. For the same molecule, in assay [10], the red/green cell ratio (normalised) was 1.08 (inactive) and 0.9 (inactive). Also, the normalised cell number was 1.14 and 1.02 in [10] (setting [14]); 1.23 and 0.92 in assay [10] (setting [15]). In addition, the results for the fold change in assay [11] (setting [16]) and in [11] (setting [17]) were 0.911 (inactive) and 4.72, respectively. For the same molecule, the results for the cell count in assay [11] (setting [18]) and in [11] (setting [19]) were 11800 and 13000, respectively. For the same molecule, the luciferase signal in assay [12] was 68 AU (inactive).
For the molecule `CC(=O)Oc1c(C)cccc1C(=O)O`, the red/green cell ratio (normalised) in assay [10] is 0.87 (inactive). In addition, the normalised cell number in [10] (setting [14]) worked out at 1.16; in assay [10] (setting [15]), 1. The fold change in assay [11] (setting [16]) is 0.895 (inactive); in assay [11] (setting [17]), 0.783. Moreover, the cell count in [11] (setting [18]) was found to be 8780; in [11] (setting [19]), 9810. In assay [13], the remaining NAD is 10 nM (inactive). For the same molecule, in [12], the luciferase signal is 56 AU (inactive).
On to `O=C1C2CC3CC1CC(O)(C3)C2`, for which, in assay [10], the red/green cell ratio (normalised) is 0.85 (inactive). In addition, the normalised cell number in [10] (setting [14]) came out at 1.16; in assay [10] (setting [15]) it was 0.99. Moreover, the results for the fold change in [11] (setting [16]) and in assay [11] (setting [17]) were 0.951 (inactive) and 0.928, respectively. The cell count was 9100 in assay [11] (setting [18]) and 9570 in [11] (setting [19]). Further, the remaining NAD in assay [13] is 10 nM (inactive).
Take `OC[C@H]1O[C@H](O[C@]2(CCl)O[C@H](CCl)[C@@H](O)[C@@H]2O)[C@H](O)[C@@H](O)[C@H]1Cl`: in [9], the parasite load remaining is 60.8% (inactive). Moreover, the viability in [9] came out at 98.6%. Further, in [10], the red/green cell ratio (normalised) was 0.96 (inactive). Further, the normalised cell number in assay [10] (setting [14]) amounted to 1.1; in assay [10] (setting [15]), 1.05. The fold change in assay [11] (setting [16]) is 0.909 (inactive); in [11] (setting [17]) it was 4.93. Besides, the figures for the cell count in [11] (setting [18]) and in assay [11] (setting [19]) were 12300 and 13500, respectively. Also, in assay [13], the remaining NAD is 10 nM (inactive). The luciferase signal in assay [12] was 68 AU (inactive).
For the molecule `C[C@]12C=CC(=O)C=C1CCC1C2C(=O)C[C@@]2(C)C1CC[C@]2(O)C(=O)CO` (stereo partly drawn), the inhibition in assay [1] amounted to 10.6%. Further, in assay [2], the score came to 1.16. This molecule showed a rescue above control in [3] of 5.79. In addition, the cytochrome c release ratio in assay [4] turned out to be 0.79. Further, the inhibition of aggregation in assay [5] is -17.6%. Also, the glutamate uptake change in assay [6] was -8.9%. This molecule also displayed an inclusion score in assay [7] of 2. This molecule yielded an aggregation suppression score in assay [8] of 1.29. Besides, the parasite load remaining in [9] is 71.9% (inactive) and 35.5% (inactive). In [9], the viability was 73% and 91%. Further, the red/green cell ratio (normalised) in assay [10] is 1.16 (inactive). Moreover, the values for the normalised cell number in assay [10] (setting [14]) and in assay [10] (setting [15]) were 0.94 and 1.1, respectively. For the same molecule, the figures for the fold change in assay [11] (setting [16]) and in assay [11] (setting [17]) were 0.854 (inactive) and 2.55, respectively. Further, the results for the cell count in [11] (setting [18]) and in assay [11] (setting [19]) were 10500 and 12300, respectively.
Take `FC(F)(F)C(Cl)Br` (stereo not drawn): the parasite load remaining in assay [9] is 24% (inactive). The viability in assay [9] worked out at 94.8%. In [10], the red/green cell ratio (normalised) is 0.84 (inactive). The normalised cell number in [10] (setting [14]) worked out at 1.13; in assay [10] (setting [15]), 0.95. In addition, the fold change in assay [11] (setting [16]) was 0.974 (inactive); in [11] (setting [17]) it was 2.12. Also, the cell count in [11] (setting [18]) was 12500; in assay [11] (setting [19]), 12900. For the same molecule, in [13], the remaining NAD is 10 nM (inactive). For the same molecule, the luciferase signal in assay [12] was 40 AU (inactive).
Take `C[C@@H]1O[C@@H](OC[C@H]2OC(Oc3c(-c4ccc(O)c(O)c4)oc4cc(O)cc(O)c4c3=O)[C@H](O)[C@@H](O)[C@@H]2O)[C@H](O)[C@H](O)[C@H]1O` (stereo partly drawn): the parasite load remaining in assay [9] is 80% (inactive). The viability in assay [9] stood at 104%. The red/green cell ratio (normalised) in assay [10] was 1.05 (inactive). The figures for the normalised cell number in [10] (setting [14]) and in assay [10] (setting [15]) were 0.95 and 0.99, respectively. For the same molecule, the values for the fold change in assay [11] (setting [16]) and in assay [11] (setting [17]) were 0.911 (inactive) and 2.84, respectively. Further, the cell count in assay [11] (setting [18]) amounted to 11500; in assay [11] (setting [19]) it was 12600. Moreover, the luciferase signal in assay [12] was 56 AU (inactive).

In general, inhibition refers to the drop in the measured response relative to a control, in per cent. Usually viability stands for a read-out of living cells in per cent, often relative to untreated cells.
